# From the supplement of paper PMC7366291
# Counter-ions that a name gives are not always drawn. ± gives the standard deviation of the averaged measurements.
# Test system: Danio rerio Tg(wt1b:EGFP) embryo, pronephros
# Assay: fraction of imaged embryos annotated as normal kidney; higher = less nephrotoxic; extreme values may be limits of the assay
# Conditions: 25 µM; exposure: 24-48 hpf
# Summary of the method: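 The read-out is the proportion of embryos in each treatment manually annotated as normal-kidney. Exposure ran from 24 to 48 hpf at 28.5°C in 12-well plates, using dechorionated Tg(wt1b:EGFP) zebrafish embryos in 5 mM HEPES-buffered E3 with 0.003% PTU, 0.5% DMSO and 25 μM compound. For imaging, larvae were anaesthetised with tricaine, positioned dorsally in agarose-filled 96-well plates and captured by widefield fluorescence (470 nm, 10 z-slices), with scoring done on maximum projections.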
row,SMILES,fraction of imaged embryos annotated as normal kidney
1,O=P1(NCCCl)OCCCN1CCCl (configuration not stated) [Ifosfamide],0.833
2,C[C@]12CC[C@@H]3c4ccc(OC(=O)N(CCCl)CCCl)cc4CC[C@H]3[C@@H]1CC[C@@H]2O [Estramustine],0.333
3,"CNCC(O)c1ccc(O)cc1 (racemic) [(+,-)-Synephrine]",0.833
4,C[C@]12CCC(=O)C=C1CC[C@@H]1[C@@H]2C(=O)C[C@]2(C)C(=O)CC[C@@H]12 [Adrenosterone],1
5,CC(C)C[C@H](CN)CC(=O)O [Pregabalin],0.917
6,C[N+]1(C)CCOC(O)(c2ccc(-c3ccc(C4(O)C[N+](C)(C)CCO4)cc3)cc2)C1 (configuration not stated) [Hemicholinium bromide],0.917
7,CC(=O)OC1CN2CCC1CC2 (configuration not stated) [Aceclidine Hydrochloride],0.917
8,C=CCN1CC[C@]23c4c5ccc(O)c4O[C@H]2C(=O)CC[C@@]3(O)[C@H]1C5 [Naloxone hydrochloride],0.833
9,NC(=O)C[S+]([O-])C(c1ccccc1)c1ccccc1 (configuration not stated) [Modafinil],0.5
10,O=[N+]([O-])O[C@@H]1CO[C@H]2[C@@H]1OC[C@@H]2O [Isosorbide mononitrate],0.833
11,CNC(C)(C)Cc1ccccc1 [Mephentermine hemisulfate],1
12,C#C[C@]1(O)CC[C@H]2[C@@H]3CCC4=CC(=O)CCC4=C3C=C[C@@]21CC [Gestrinone],0.417
13,CN1[C@@H]2CC[C@H]1C[C@@H](OC(=O)[C@H](CO)c1ccccc1)C2 [Hyoscyamine (L)],0.75
14,CCCC(C)(COC(N)=O)COC(=O)NC(C)C (configuration not stated) [Carisoprodol],1
15,COc1ccc(C(CN(C)C)C2(O)CCCCC2)cc1 (configuration not stated) [Venlafaxine],0.917
16,CC[N+]1(C)CCCC(OC(=O)C(O)(c2ccccc2)c2ccccc2)C1 (configuration not stated) [Pipenzolate bromide],0.909
17,C=C1C[C@@H]2[C@H](CC[C@]3(C)C(=O)CC[C@@H]23)[C@@]2(C)C=CC(=O)C=C12 [Exemestane],0.727
18,S=C(NC1CCCCC1)N1CCC(c2cnc[nH]2)CC1 [Thioperamide maleate],0.917

row,SMILES,fraction of imaged embryos annotated as normal kidney
1,CC(=O)O[C@H]1CC[C@@]2(C)C(=CC[C@@H]3[C@@H]2CC[C@]2(C)C(=O)CC[C@@H]32)C1 [Dehydroisoandosterone 3-acetate],0.917
2,CC[C@@H](CO)NC(=O)[C@@H]1C=C2c3cccc4[nH]cc(c34)C[C@H]2N(C)C1 [Methylergometrine maleate],0.909
3,C[N+]1([O-])[C@@H]2C[C@@H](OC(=O)[C@H](CO)c3ccccc3)C[C@H]1[C@@H]1O[C@@H]12 (some centres not stated) [Scopolamin-N-oxide hydrobromide],0.909
4,CCOC(=O)c1cncn1[C@H](C)c1ccccc1 [Etomidate],0.833
5,CC(C)C[C@H]1C(=O)N2CCC[C@H]2[C@]2(O)O[C@](NC(=O)[C@@H]3C=C4c5cccc6[nH]c(Br)c(c56)C[C@H]4N(C)C3)(C(C)C)C(=O)N12 [Bromocryptine mesylate],0.833
6,Cc1cccc(C)c1NC1=NCCCS1 [Xylazine],0.833
7,c1ccc2c(c1)OCC(C1=NCCN1)O2 (configuration not stated) [Idazoxan hydrochloride],0.833
8,CCN(C)C(=O)Oc1cccc([C@H](C)N(C)C)c1 [Rivastigmine],0.917
9,CCC1(CC)C(=O)C=CNC1=O [Pyrithyldione],0.727
10,CN(C)C(=O)Oc1cccc([N+](C)(C)C)c1 [Neostigmine bromide],0.667
11,"NCC(O)c1ccc(O)cc1 (racemic) [(+,-)-Octopamine hydrochloride]",0.909
12,C[C@]12CC[C@H](O)C[C@@H]1CC[C@@H]1[C@@H]2CC[C@]2(C)C(=O)CC[C@@H]12 [Epiandrosterone],0.417
13,CC(C)c1c(CN(C)C(C)Cc2ccccc2)n(C)n(-c2ccccc2)c1=O (configuration not stated) [Famprofazone],0.917
14,CCN(CC)C(C)C(=O)c1ccccc1 (configuration not stated) [Amfepramone hydrochloride],0.917
15,C[C@]12CC[C@H](O)C[C@H]1CC[C@@H]1[C@@H]2CC[C@]2(C)[C@@H](C3=CC(=O)OC3)CC[C@]12O [Digitoxigenin],0.667
16,CCC(=O)O[C@@](Cc1ccccc1)(c1ccccc1)[C@@H](C)CN(C)C [Levopropoxyphene napsylate],0.909
17,CC(Cc1ccccc1)NCCC(c1ccccc1)c1ccccc1 (configuration not stated) [Prenylamine lactate],0.727
18,CC(=O)O[C@H]1C[C@@H]2CC[C@@H]3[C@H](CC[C@@]4(C)[C@H]3C[C@H]([N+]3(C)CCCCC3)[C@@H]4OC(C)=O)[C@@]2(C)C[C@@H]1[N+]1(C)CCCCC1 [Pancuronium bromide],1

# Test system: Danio rerio Tg(wt1b:EGFP) embryo, pronephros
# Assay: pronephric angle neck segment to proximal convoluted tubule (mean of left and right), fold change vs DMSO control; higher = larger pronephric angle
# Conditions: 25 µM; exposure: 24-48 hpf
# Summary of the method: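 Using a Fiji macro, distances and angles were calculated from 16 reference points set by hand on maximum projections of pronephroi imaged dorsally (470 nm, 10 z-slices) in agarose-filled 96-well plates. The dechorionated Tg(wt1b:EGFP) zebrafish embryos had received 25 μM compound in 0.5% DMSO in HEPES-buffered E3 with 0.003% PTU from 24 to 48 hpf at 28.5°C. Values more than 2 SD from a feature's mean were excluded. Each feature appears as a fold change over the mean of DMSO-treated embryos from the same day.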
row,SMILES,pronephric angle neck segment
1,O=P1(NCCCl)OCCCN1CCCl (configuration not stated) [Ifosfamide],1.06 ± 0.023
2,C[C@]12CC[C@@H]3c4ccc(OC(=O)N(CCCl)CCCl)cc4CC[C@H]3[C@@H]1CC[C@@H]2O [Estramustine],1.1 ± 0.03
3,"CNCC(O)c1ccc(O)cc1 (racemic) [(+,-)-Synephrine]",1.017 ± 0.0012
4,C[C@]12CCC(=O)C=C1CC[C@@H]1[C@@H]2C(=O)C[C@]2(C)C(=O)CC[C@@H]12 [Adrenosterone],0.958 ± 0.021
5,CC(C)C[C@H](CN)CC(=O)O [Pregabalin],1.03 ± 0.03
6,C[N+]1(C)CCOC(O)(c2ccc(-c3ccc(C4(O)C[N+](C)(C)CCO4)cc3)cc2)C1 (configuration not stated) [Hemicholinium bromide],1 ± 0.1
7,CC(=O)OC1CN2CCC1CC2 (configuration not stated) [Aceclidine Hydrochloride],0.99 ± 0.044
8,C=CCN1CC[C@]23c4c5ccc(O)c4O[C@H]2C(=O)CC[C@@]3(O)[C@H]1C5 [Naloxone hydrochloride],1.05 ± 0.017
9,NC(=O)C[S+]([O-])C(c1ccccc1)c1ccccc1 (configuration not stated) [Modafinil],1 ± 0.041
10,O=[N+]([O-])O[C@@H]1CO[C@H]2[C@@H]1OC[C@@H]2O [Isosorbide mononitrate],0.986 ± 0.021
11,CNC(C)(C)Cc1ccccc1 [Mephentermine hemisulfate],0.991 ± 0.081
12,C#C[C@]1(O)CC[C@H]2[C@@H]3CCC4=CC(=O)CCC4=C3C=C[C@@]21CC [Gestrinone],1.03 ± 0.038
13,CN1[C@@H]2CC[C@H]1C[C@@H](OC(=O)[C@H](CO)c1ccccc1)C2 [Hyoscyamine (L)],0.999 ± 0.012
14,CCCC(C)(COC(N)=O)COC(=O)NC(C)C (configuration not stated) [Carisoprodol],0.938 ± 0.022
15,COc1ccc(C(CN(C)C)C2(O)CCCCC2)cc1 (configuration not stated) [Venlafaxine],0.925 ± 0.013
16,CC[N+]1(C)CCCC(OC(=O)C(O)(c2ccccc2)c2ccccc2)C1 (configuration not stated) [Pipenzolate bromide],0.981 ± 0.037
17,C=C1C[C@@H]2[C@H](CC[C@]3(C)C(=O)CC[C@@H]23)[C@@]2(C)C=CC(=O)C=C12 [Exemestane],1.25 ± 0.036
18,S=C(NC1CCCCC1)N1CCC(c2cnc[nH]2)CC1 [Thioperamide maleate],1.06 ± 0.013

row,SMILES,pronephric angle neck segment
1,CC(=O)O[C@H]1CC[C@@]2(C)C(=CC[C@@H]3[C@@H]2CC[C@]2(C)C(=O)CC[C@@H]32)C1 [Dehydroisoandosterone 3-acetate],1.02 ± 0.043
2,CC[C@@H](CO)NC(=O)[C@@H]1C=C2c3cccc4[nH]cc(c34)C[C@H]2N(C)C1 [Methylergometrine maleate],1.05 ± 0.031
3,C[N+]1([O-])[C@@H]2C[C@@H](OC(=O)[C@H](CO)c3ccccc3)C[C@H]1[C@@H]1O[C@@H]12 (some centres not stated) [Scopolamin-N-oxide hydrobromide],0.9285 ± 0.0031
4,CCOC(=O)c1cncn1[C@H](C)c1ccccc1 [Etomidate],1.03 ± 0.011
5,CC(C)C[C@H]1C(=O)N2CCC[C@H]2[C@]2(O)O[C@](NC(=O)[C@@H]3C=C4c5cccc6[nH]c(Br)c(c56)C[C@H]4N(C)C3)(C(C)C)C(=O)N12 [Bromocryptine mesylate],0.985 ± 0.022
6,Cc1cccc(C)c1NC1=NCCCS1 [Xylazine],0.966 ± 0.057
7,c1ccc2c(c1)OCC(C1=NCCN1)O2 (configuration not stated) [Idazoxan hydrochloride],1.02 ± 0.021
8,CCN(C)C(=O)Oc1cccc([C@H](C)N(C)C)c1 [Rivastigmine],0.9906 ± 0.0047
9,CCC1(CC)C(=O)C=CNC1=O [Pyrithyldione],0.9934 ± 0.0041
10,CN(C)C(=O)Oc1cccc([N+](C)(C)C)c1 [Neostigmine bromide],1.09 ± 0.053
11,"NCC(O)c1ccc(O)cc1 (racemic) [(+,-)-Octopamine hydrochloride]",0.987 ± 0.059
12,C[C@]12CC[C@H](O)C[C@@H]1CC[C@@H]1[C@@H]2CC[C@]2(C)C(=O)CC[C@@H]12 [Epiandrosterone],1.04 ± 0.022
13,CC(C)c1c(CN(C)C(C)Cc2ccccc2)n(C)n(-c2ccccc2)c1=O (configuration not stated) [Famprofazone],1.084 ± 0.0087
14,CCN(CC)C(C)C(=O)c1ccccc1 (configuration not stated) [Amfepramone hydrochloride],1.01 ± 0.0072
15,C[C@]12CC[C@H](O)C[C@H]1CC[C@@H]1[C@@H]2CC[C@]2(C)[C@@H](C3=CC(=O)OC3)CC[C@]12O [Digitoxigenin],1.03 ± 0.066
16,CCC(=O)O[C@@](Cc1ccccc1)(c1ccccc1)[C@@H](C)CN(C)C [Levopropoxyphene napsylate],0.996 ± 0.044
17,CC(Cc1ccccc1)NCCC(c1ccccc1)c1ccccc1 (configuration not stated) [Prenylamine lactate],0.953 ± 0.032
18,CC(=O)O[C@H]1C[C@@H]2CC[C@@H]3[C@H](CC[C@@]4(C)[C@H]3C[C@H]([N+]3(C)CCCCC3)[C@@H]4OC(C)=O)[C@@]2(C)C[C@@H]1[N+]1(C)CCCCC1 [Pancuronium bromide],0.955 ± 0.047
